# According to publication PMC4336329 (PLoS ONE, 2015):
# Out of some 310,000 compounds screened, about 14,000 (4.5%) showed an effect of 50% or more. Effects have a minus sign here. The full list was thinned out, with strong results kept by preference.
# Biological target: human ether-à-go-go-related gene (hERG) potassium channel (human, UniProt Q12809)
# Assay: primary screen, population patch clamp on CHO cells stably expressing hERG; higher = less effect of the substance
# 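Also: peak tail current of the secondary pulse compared with the same well before compound.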
# human ether-à-go-go-related gene (hERG) potassium channel, sequence (Q12809 whole entry, looked up): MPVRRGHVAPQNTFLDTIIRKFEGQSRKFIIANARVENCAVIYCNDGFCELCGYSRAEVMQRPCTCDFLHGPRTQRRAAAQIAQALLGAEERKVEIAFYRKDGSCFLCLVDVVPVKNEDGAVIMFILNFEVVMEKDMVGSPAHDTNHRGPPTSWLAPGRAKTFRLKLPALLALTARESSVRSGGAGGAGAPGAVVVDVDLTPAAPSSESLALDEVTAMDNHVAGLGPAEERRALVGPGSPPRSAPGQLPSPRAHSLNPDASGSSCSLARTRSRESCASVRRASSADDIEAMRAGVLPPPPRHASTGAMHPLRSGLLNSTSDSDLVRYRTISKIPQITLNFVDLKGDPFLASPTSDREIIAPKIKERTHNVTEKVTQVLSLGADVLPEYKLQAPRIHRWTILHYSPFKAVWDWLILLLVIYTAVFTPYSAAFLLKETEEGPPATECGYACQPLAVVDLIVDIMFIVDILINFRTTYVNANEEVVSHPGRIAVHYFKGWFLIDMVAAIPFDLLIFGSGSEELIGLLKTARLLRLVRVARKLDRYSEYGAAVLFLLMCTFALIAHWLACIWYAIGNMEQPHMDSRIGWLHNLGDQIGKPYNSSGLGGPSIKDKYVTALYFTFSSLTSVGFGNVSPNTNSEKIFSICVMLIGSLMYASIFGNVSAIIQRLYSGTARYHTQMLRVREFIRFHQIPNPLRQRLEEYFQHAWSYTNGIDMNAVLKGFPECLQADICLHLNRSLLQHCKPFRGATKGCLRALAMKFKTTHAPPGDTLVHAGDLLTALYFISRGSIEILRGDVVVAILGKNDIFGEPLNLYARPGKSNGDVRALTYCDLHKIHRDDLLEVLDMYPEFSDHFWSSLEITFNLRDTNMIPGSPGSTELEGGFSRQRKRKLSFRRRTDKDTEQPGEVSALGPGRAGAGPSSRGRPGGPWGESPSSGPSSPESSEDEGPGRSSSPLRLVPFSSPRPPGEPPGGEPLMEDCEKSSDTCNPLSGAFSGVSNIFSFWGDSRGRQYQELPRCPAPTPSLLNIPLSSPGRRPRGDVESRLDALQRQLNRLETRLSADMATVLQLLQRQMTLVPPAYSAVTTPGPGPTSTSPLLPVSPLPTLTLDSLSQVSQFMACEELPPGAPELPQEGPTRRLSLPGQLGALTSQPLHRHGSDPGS
row,SMILES,"hERG current change (%, negative = inhibition) at 10uM [%]"
1,C=CCNC(=O)c1ccc(OC)cc1,-12
2,Cc1ccc(C(=O)N/C(=C\c2ccc(-c3cccc([N+](=O)[O-])c3)o2)C(=O)NCCCN(C)C)cc1,-67.6
3,O=C(NN1C(=O)c2ccccc2C1=O)c1ccncc1,10.4
4,Cc1ccc(SC[C@H](Cc2ccccc2)N2CC[C@@H](C)CCC2=O)cc1,-28.7
5,Brc1ccc(-[n+]2c(-c3ccccc3)cc(-c3ccccc3)cc2-c2ccccc2)cc1.[O-][Cl+3]([O-])([O-])[O-],-73.8
6,CSc1ccccc1C(=O)Nc1cc2c(cc1C(=O)O)OCCCO2,18.2
7,CCOC(=O)Cc1csc(NC(=O)CN2CCOCC2)n1,14.1
8,Cc1nnc(N2CCC(C(=O)NC3CCC(C)CC3)CC2)c2nn(-c3ccc(Cl)cc3)c(C)c12 (stereo not shown),18.8
9,COc1cc(C(=O)O/N=C(\N)c2ccc([N+](=O)[O-])cc2)cc(OC)c1OC,-45.2
10,c1ccc(-c2noc(-c3ccc4c(c3)OCO4)n2)cc1,-3.33
11,COc1cc(CNCCCN2CCOCC2)c(Br)cc1OC(C)C.Cl,5.58
12,COc1cc(CN2CC=C(c3ccc(F)cc3)CC2)cc(OC)c1,-57.3
13,CCOC(=O)CC(NC(=O)Cc1cccs1)c1ccccc1Cl (stereo not shown),5.29
14,CC[C@H](C)[C@H](NC(=O)[C@H](Cc1ccc(O)cc1)NC(=O)[C@@H](N)C(C)C)C(=O)N[C@@H](Cc1cnc[nH]1)C(=O)N1CCC[C@H]1C(=O)N[C@@H](Cc1ccccc1)C(=O)O,4.75
15,O=c1c2sccc2nc(SCc2cc(=O)n3cc(Cl)ccc3n2)n1Cc1ccccn1,-26.2
16,COc1ccc(CN2CC=C(c3ccc(F)cc3)CC2)cc1Br,-11.7
17,N/C(=N\OC(=O)CCCc1ccccc1)c1cccc([N+](=O)[O-])c1,-3.9
18,CN(c1ccc(C(=O)NCc2ccco2)cc1)S(C)(=O)=O,5.87
19,O=C(Nc1ccnn1C1CCN(Cc2cc(Cl)ccc2O)CC1)C1CC1,-55
20,Cc1cc(NC(=O)Cn2cnc3c(nnn3-c3cccc(F)c3)c2=O)no1,5.01
21,Cc1ccc(C(=O)NC(C(=O)Nc2ccccc2)c2ccccc2)cc1 (stereo not shown),19.7
22,Cc1c(C#N)c2ncnc(N)c2n1-c1ccccc1,5.64
23,CCC(=O)NC(=S)Nc1ccc(N2CCOCC2)cc1,-2.62
24,CCS(=O)(=O)N1CCCC(C(=O)NCCN2CCC(Cc3ccccc3)CC2)C1 (stereo not shown),-59.1
25,Cc1ccc(CNC(=O)c2cc(-c3ccccc3)nn2CC2CC(c3cccnc3)=NO2)cc1 (stereo not shown),-69.7
26,CCCCCCCNC(=O)C1(CC2CC(c3cccc(Br)c3)=NO2)CCN(C(=O)Cc2ccc(F)cc2)CC1 (stereo not shown),-7.08
27,Cc1cc(OCC(=O)Nc2ccc(OCc3ccccc3)cc2)nc(C(C)C)n1,3.36
28,O=c1[nH]c(=O)n(CCC2=CCCCC2)c(O)c1/C=N/Nc1ccccc1,14.8

row,SMILES,"hERG current change (%, negative = inhibition) at 10uM [%]"
1,Cc1cccc(NC(=O)c2nc[nH]c2C(=O)N2CCc3ccccc3C2)c1,5.13
2,C=CCNC(=O)C1CC(=O)N(c2ccc(Br)cc2)C1 (stereo not shown),-7.08
3,CCN(CC)CCP(=O)(c1ccccc1)c1ccccc1,-15.2
4,Cc1ccc(NC(=O)CCC(=O)c2cccs2)cc1F,2.31
5,Cc1ccc(C(=O)Nc2nnc(-c3ccc(C(C)(C)C)cc3)s2)cc1,4.81
6,CC(C)CC(COCc1ccc(Cl)cc1)N1CCN(C(=O)c2ccc(C(F)(F)F)cc2)CCC1=O (stereo not shown),-44.5
7,Cc1cccc(C)c1Nc1c(-c2ccc(N3CCOCC3)cc2)nc2ncccn12,-19
8,Cc1ccccc1-c1cc(C(=O)NCc2ccc3c(c2)OCO3)n(CC2CC(c3cccnc3)=NO2)n1 (stereo not shown),-20.8
9,CCN(CC)S(=O)(=O)c1ccc(NC2c3ccccc3C(=O)N2CCN2CCOCC2)cc1 (stereo not shown),-37
10,CCCCCC(=O)N/N=C/c1ccc(N(C)C)cc1,-19.2
11,Cc1ccc(N2CC(C(=O)NCCN3CCOCC3)CC2=O)cc1C (stereo not shown),10.2
12,CC(C)(C)c1ccccc1NC(=O)COC(=O)CN1C(=O)NC2(CCCC2)C1=O,15.8
13,CC1CCC(NC(=O)c2nn(C)c3c2CSc2ccccc2-3)CC1 (stereo not shown),3.11
14,Cc1nc2sccn2c(=O)c1S(=O)(=O)N1CCN(c2cccc(Cl)c2)CC1,-0.478
15,CCCCNC(=O)C1CCN(Cc2ccc(OCc3ccccc3)cc2)CC1.O=C(O)C(=O)O,-71.7
16,O=C(COC(=O)c1cc(S(=O)(=O)N2CCOCC2)cs1)c1ccccc1,-0.734
17,Cc1cccc(N2CCN(S(=O)(=O)c3c(C)[nH]c(C)c3C(=O)N3CCCC3)CC2C)c1 (stereo not shown),-19.2
18,Nn1c(SCC(=O)NC2CCS(=O)(=O)C2)nnc1-c1cccs1 (stereo not shown),16.7
19,O=C(c1cccs1)N1CCN(c2nnc(-c3ccccc3)c3ccccc23)CC1,-76.5
20,COc1ccc(C(=O)NC2CCN(C(=S)Nc3cccc(C)c3C)CC2)cc1,0.204
21,CC(NC(=O)CN1CCc2ccccc21)c1ccccc1 (stereo not shown),8.5
22,CCOP(=O)(c1ccccc1)C1(O)CCCCC1 (stereo not shown),-1.86
23,O=C(CCC(=O)N(CC(=O)NC1CCCC1)c1ccc(F)cc1)Nc1nccs1,4.37
24,CC(C)CCn1c(CN2CCN(C(=O)c3ccco3)CC2)nc2c1c(=O)n(C)c(=O)n2C,-39.9
25,COc1cc(C(=O)OCC(=O)Nc2cccc(S(=O)(=O)N3CCOCC3)c2)ccc1OCC(C)C,18.3
26,O=C(NCc1ccc(F)cc1)C(=O)NCC1OCCN1C(=O)c1cccs1 (stereo not shown),-4.15
27,O=C(CN1CCN(C(=O)c2ccccc2)CC1)Nc1cc(S(=O)(=O)N2CCCC2)ccc1Cl,-32.8
